Measurements: PubChem BioAssay (NCI)
Compounds without any hit were thinned out: in the full panel of roughly 79,000, 15% have a hit. A number with no mark means an inactive call. Active and inactive are the calls of the source. Rule as the data show it: active = growth inhibition above about 70%; inactive = the rest.

Tests used:
[1] = NCI Yeast Anticancer Drug Screen. Data for the rad50 strain (AID 155);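 also: 0% = growth of vehicle-only cultures of the same strain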; settings: S. cerevisiae rad50 strain growth inhibition, stronger effect = higher value
Outline: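 Genetically altered yeast (DNA repair pathway); compound treatment; growth inhibition vs vehicle ctrl.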

[2] = NCI Yeast Anticancer Drug Screen. Data for the mec2-1 strain (AID 157); settings: S. cerevisiae mec2-1 strain, stronger effect = higher value
Outline: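 Cells of the genetically defined mec2-1 yeast strain are incubated with test compound. Inhibition of growth is calculated against vehicle-treated controls.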

[3] = NCI Yeast Anticancer Drug Screen. Data for the sgs1 mgt1 strain (AID 161);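 also: 0% = growth of cultures given vehicle only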; settings: S. cerevisiae sgs1 mgt1 strain, stronger effect = higher value
Outline: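 Inhibition of yeast growth, normalised to vehicle-treated controls, is reported for a strain bearing genetic alterations in DNA damage repair.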

[4] = NCI Yeast Anticancer Drug Screen. Data for the cln2 rad14 strain (AID 165);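 also: 0% = growth equal to vehicle treated cultures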; settings: S. cerevisiae cln2 rad14 strain, stronger effect = higher value
Outline: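 The screen exposed genetically defined yeast (cln2 rad14) to test compounds and scored growth inhibition relative to vehicle-treated controls.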

[5] = NCI Yeast Anticancer Drug Screen. Data for the bub3 strain (AID 167); settings: S. cerevisiae bub3 mutant strain, stronger effect = higher value
Outline: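 Yeast carrying a defined mutation is treated with each compound, and growth is compared with that of vehicle-exposed cells to give inhibition.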

[6] = NCI Yeast Anticancer Drug Screen. Data for the mlh1 rad18 strain (AID 175); settings: S. cerevisiae mlh1 rad18 strain growth inhibition, stronger effect = higher value
Outline: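 Compound-treated yeast growth, normalised to vehicle controls. Strain bears defined DNA repair mutations.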

[7] = at 5.0 µM (retest, dose inferred, filed as 0.5)
[8] = at 50.0 µM (retest, dose inferred, filed as 5.0)

SMILES | growth inhibition [1, 7] | growth inhibition [1, 8] | growth inhibition ([1]; at 50.0 µM) | growth inhibition [2, 7] | growth inhibition [2, 8] | growth inhibition ([2]; at 50.0 µM) | growth inhibition [3, 7] | growth inhibition [3, 8] | growth inhibition ([3]; at 50.0 µM) | growth inhibition [4, 7] | growth inhibition [4, 8] | growth inhibition ([4]; at 50.0 µM) | growth inhibition [5, 7] | growth inhibition [5, 8] | growth inhibition ([5]; at 50.0 µM) | growth inhibition [6, 7] | growth inhibition [6, 8] | growth inhibition ([6]; at 50.0 µM)
COc1ccc(C(=O)[O][Sn]([c]2ccccc2)([c]2ccccc2)[c]2ccccc2)c(OC)c1OC | 100% (active) | 99% (active) | 98.7% (active) | 100% (active) | 100% (active) | 99.1% (active) | 99% (active) | 99% (active) | 98.8% (active) | 99% (active) | 99% (active) | 88.2% (active) | 100% (active) | 100% (active) | 98.9% (active) | 99% (active) | 99% (active) | 98.4% (active)
N/C(=N\OC1(c2ccccc2)OC(=O)C(=O)/C1=C(/O)c1ccccc1)c1ccccc1 (configuration not stated) | 10% | 97% (active) | 98% (active) | 8% | 89% (active) | 98.5% (active) | 13% | 87% (active) | 96.6% (active) | 0% | 75% (active) | 78% (active) | 7% | 94% (active) | 98.2% (active) | 4% | 92% (active) | 98.3% (active)
CSC(=S)N/N=C(C)/C=C/c1ccccc1 | 9% | 98% (active) | 98.2% (active) | 14% | 98% (active) | 98.5% (active) | 25% | 98% (active) | 97.7% (active) | -10% | 94% (active) | 97.8% (active) | 13% | 98% (active) | 97.4% (active) | 20% | 93% (active) | 95.3% (active)
Cc1c2ccccc2c(C)n2c1nc1cc(Cl)c(Cl)cc12 | 12% | 95% (active) | 86.2% (active) | 7% | 93% (active) | 91.3% (active) | 26% | 45% | 89.3% (active) | 27% | 95% (active) | 87.1% (active) | 18% | 97% (active) | 89.9% (active) | 23% | 96% (active) | 85.6% (active)
Clc1ccccc1CN1COc2c(cc(Cl)c3cccnc23)C1 | 21% | 99% (active) | 98.6% (active) | 6% | 99% (active) | 99.5% (active) | 87% (active) | 100% (active) | 99.4% (active) | 6% | 99% (active) | 98.8% (active) | 61% | 99% (active) | 99.3% (active) | 97% (active) | 99% (active) | 99% (active)
C#CCCOC(=O)CC1=C(C)/C(=C/c2ccc(S(C)=O)cc2)c2ccc(F)cc21 (configuration not stated) | 23% | 88% (active) | 84.3% (active) | 18% | 84% (active) | 90.2% (active) | 65% | 73% (active) | 88% (active) | 43% | 41% | 85.2% (active) | 51% | 85% (active) | 86.4% (active) | 21% | 83% (active) | 85.9% (active)
O=[N+]([O-])c1ccc(C=NC2CCCCC2)c([N+](=O)[O-])c1 | 0% | 46% | 41% | -1% | 54% | 46% | 2% | 69% | 59.5% | -5% | 25% | -0.85% | 20% | 83% (active) | 55.5% | -5% | 85% (active) | 73.3% (active)
O=C1/C(=C\c2ccc(Cl)cc2)SC2SC=C(c3ccc([N+](=O)[O-])cc3)N12 (configuration not stated) | 0% | 86% (active) | 98.3% (active) | 2% | 94% (active) | 98.9% (active) | -4% | 92% (active) | 99.2% (active) | -20% | 86% (active) | 98% (active) | -7% | 86% (active) | 86.8% (active) | 5% | 92% (active) | 98.6% (active)
C#CC(CC)(CC)NC(=O)NC(C)(C)C | 0% | -18% | 2.1% | -26% | -25% | 0.85% | -11% | -1% | 35.5% | 2% | 23% | -1.85% | -19% | -17% | 28.4% | -21% | -59% | 2.3%
COc1ccc2ccccc2c1/C=C/C(=O)c1ccccc1 | -3% | 34% | 54.6% | 7% | 43% | 19.4% | 11% | 47% | 42.4% | -19% | 40% | 56.2% | -8% | 58% | 46% | 1% | 72% (active) | 46.4%
Cc1cc(N(CCCOS(C)(=O)=O)CCCOS(C)(=O)=O)ccc1C=Nc1cc(Br)c(O)c(Br)c1 | -5% | 33% | 41% | 36% | 7% | 21.3% | -3% | 27% | 86.1% (active) | -3% | -5% | 4.8% | 0% | 41% | 34.8% | -2% | 41% | 68.4%
CCOC(=O)/C(=C\c1cccc(Br)c1)C(C)=O | 47% | 100% (active) | 92.8% (active) | 51% | 99% (active) | 94.9% (active) | 47% | 99% (active) | 93.1% (active) | 45% | 99% (active) | 92.9% (active) | 87% (active) | 100% (active) | 92.7% (active) | 82% (active) | 100% (active) | 92.5% (active)
COC1=CC2=CCC3C(CCC4(C)C(C(C)=O)CCC34)C2(C)CC1 (configuration not stated) | -8% | 5% | 42.5% | -7% | 4% | 13% | -1% | 40% | 49% | -2% | 14% | 0.75% | -17% | -5% | 47.6% | -12% | -2% | 51.1%
C[C@]12CC[C@H]3[C@@H](CCC4=CC(=O)CC[C@@]43C)[C@@H]1CC[C@@H]2C(=O)C=O | 19% | 42% | 67.2% | 6% | 36% | 52.6% | 16% | 61% | 71% (active) | 5% | 21% | 39% | 1% | 17% | 41.2% | 27% | 74% (active) | 56.2%
CC1=C(C(=O)Nc2ccc(Cl)c(Cl)c2)C(c2ccco2)C(C(=O)Nc2ccc(Cl)c(Cl)c2)=C(C)N1 | 41% | 41% | 88.7% (active) | 22% | 22% | 87.7% (active) | -4% | -4% | 89.3% (active) | 24% | 24% | 88.2% (active) | 10% | 10% | 89% (active) | 36% | 36% | 87.6% (active)
CN(C)CCOC1(CC2CCCCC2)CCC(C(C)(C)C)CC1 (configuration not stated) | -9% | 100% (active) | 99% (active) | -17% | 99% (active) | 99% (active) | -6% | 99% (active) | 99.4% (active) | 11% | 100% (active) | 99.5% (active) | -1% | 100% (active) | 98.9% (active) | 14% | 100% (active) | 99.3% (active)
CNc1ccc(F)cc1SSc1cc(F)ccc1NC | 97% (active) | 98% (active) | 99% (active) | 94% (active) | 99% (active) | 99.5% (active) | 95% (active) | 99% (active) | 99.4% (active) | 10% | 99% (active) | 99% (active) | 38% | 99% (active) | 99.2% (active) | 97% (active) | 99% (active) | 99.2% (active)
CCC[CH2][Sn]([CH2]CCC)([O]N(C)C(=O)c1ccc(Br)cc1)[O]N(C)C(=O)c1ccc(Br)cc1 | 63% | 98% (active) | 89.5% (active) | 87% (active) | 99% (active) | 90.2% (active) | 33% | 95% (active) | 92.8% (active) | 27% | 98% (active) | 90.7% (active) | 37% | 97% (active) | 90.7% (active) | 90% (active) | 98% (active) | 90.5% (active)
C/C(=N/NC(=S)Nc1ccc([N+](=O)[O-])cc1)c1cccc(/C(C)=N\NC(=S)Nc2ccc([N+](=O)[O-])cc2)n1 | 14% | 50% | 19.6% | 5% | 72% (active) | 0.15% | 15% | 87% (active) | 35.5% | 19% | 82% (active) | -7.35% | 21% | 94% (active) | 2.45% | 10% | 61% | 14.4%
